From PubChem
An excerpt weighted towards active compounds, which were near 13% of everything screened.
USP30 block: blocks human USP30 ubiquitin-rhodamine cleavage; Q70CQ3; purified USP30, Ub-rhodamine cleavage fluorescence; inhibition, % at 25 µM; 5.3% of 47,000 active
USP28 block: inhibitors of human USP28 deubiquitinase; inhibition, % at 25 µM; 3% of 47,000 active; Q96RU2; purified USP28, Ub-rhodamine cleavage fluorescence, 30 min
USP17 block: inhibitors of human USP17 deubiquitinase | A8MUK1 | purified USP17, Ub-rhodamine cleavage fluorescence, 3 h | inhibition, % at 50 µM | 6.5% of 47,000 active
Target sequence (A8MUK1 whole entry, looked up): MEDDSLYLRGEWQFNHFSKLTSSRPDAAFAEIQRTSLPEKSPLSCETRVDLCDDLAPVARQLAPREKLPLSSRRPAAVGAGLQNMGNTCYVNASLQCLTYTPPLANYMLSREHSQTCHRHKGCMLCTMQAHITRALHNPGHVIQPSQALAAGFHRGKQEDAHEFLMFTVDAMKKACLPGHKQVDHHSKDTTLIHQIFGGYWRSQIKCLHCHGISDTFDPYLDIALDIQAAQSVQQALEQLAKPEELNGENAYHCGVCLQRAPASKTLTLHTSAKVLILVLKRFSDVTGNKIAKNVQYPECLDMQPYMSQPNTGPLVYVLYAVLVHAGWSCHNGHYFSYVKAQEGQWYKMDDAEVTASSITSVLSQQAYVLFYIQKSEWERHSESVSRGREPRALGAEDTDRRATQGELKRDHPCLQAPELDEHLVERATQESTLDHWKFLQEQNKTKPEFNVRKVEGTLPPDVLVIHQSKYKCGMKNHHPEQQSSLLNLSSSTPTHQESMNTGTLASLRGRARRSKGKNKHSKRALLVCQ
USP8 inh: human USP8 deubiquitinase inhibition; P40818; purified USP8, Ub-rhodamine cleavage fluorescence, 30 min; inhibition, % at 20 µM; 4.2% of 47,000 active
USP10 block: human USP10 deubiquitinase inhibition; Q14694; purified USP10, Ub-rhodamine fluorescence, 60 min; inhibition, % at 20 µM; 1.1% of 47,000 active
* hit, by the source's call. Cut-off read from the data, not from the text of the source: active = inhibition above about 30%; inactive = the rest.

SMILES | USP30 block | USP28 block | USP17 block | USP8 inh | USP10 block
CCOc1ccc2cc3c(nc2c1)OC(=O)N(Cc1ccc(C)o1)C3 | 53* | 13 | 21 | 15 | 3
Cc1cccc(CNC(=O)c2cn(C)nc2S(=O)(=O)N2CCCCC2)c1 | -1 | -12 | -60 | -324 | -1
Cn1nc(-c2ccccc2)c2c1C[C@@H]1CN(C(=O)c3ccncc3)C[C@H]21 | 8 | -6 | -11 | 3 | 0
CN(Cc1ccccc1)C(=O)Cn1cnc2c(cnn2C)c1=O | -4 | -13 | 1 | 8 | 0
O=S(=O)(c1cccc2cccnc12)N1CCN(c2ccc(F)cc2)CC1 | 30* | 8 | 13 | 56* | 5
COc1ccc(-c2cn(-c3ccc(C)cc3)c(=O)n2CC(=O)Nc2cccc(F)c2)cc1 | -275 | -56 | -130 | -254 | -1
CCc1nc2sc(C)nn2c1S(=O)(=O)Nc1ccccc1F | 12 | 8 | 11 | -1 | 0
COc1ccccc1CNC(=O)CCCCn1c(=O)c2ccccc2n(CC(=O)Nc2ccc(C)cc2C)c1=O | 42* | 16 | 21 | 46* | 50*
CCc1nc2c(C#N)c(-c3ccc(Cl)cc3)ccn2n1 | 83* | 41* | 66* | 36* | 24
O=C(Nc1ccccc1)C1COc2ccccc2C1 (stereo not drawn) | 29 | 7 | 32* | 0 | 3
COc1ccc(-n2c(=O)c3ccc(C(=O)NCCc4ccccc4)cc3n(CC(=O)NCc3ccco3)c2=O)cc1 | -12 | 15 | 60* | 6 | 44*
Cc1cc(C)c2nc(N3CCCC(C(=O)NCc4cccc(F)c4)C3)sc2c1 (stereo not drawn) | 37* | 7 | 22 | 22 | 6
Cc1ccccc1NC(=O)CSc1nnc2ccc(C(=O)NCc3ccccc3)cn12 | 3 | -4 | 5 | 45* | -1
COc1cccc(C2c3[nH]c4ccccc4c3C[C@@H]3C(=O)N(CC(O)c4ccccc4)CC(=O)N23)c1 (stereo partly drawn) | -40 | 40* | 45* | 31* | 22
COc1cc2nc(CN3CCN(c4ccc(O)cc4)CC3)[nH]c(=O)c2cc1OC | -48 | -2 | 41* | 38* | -2
Cc1cccc(OCC(=O)Nc2onc3c2CCCC3)c1 | 12 | 20 | 2 | 7 | 2
O=C(COc1ccc2c(c1)CCC2)Nc1ccc(S(=O)(=O)Nc2ncccn2)cc1 | -136 | -49 | -9 | -3 | -1
CCc1ccc(NC(=O)CSc2ncc(S(=O)(=O)c3ccccc3)c(=O)[nH]2)cc1 | 38* | 16 | 27 | 2 | 14
CC(=O)Nc1ccc(N2C(=O)c3cc(-c4ccco4)nn3CC2(C)C(=O)NCc2ccc(F)cc2)cc1 (stereo not drawn) | -90 | 7 | -20 | 39* | -11
O=C(C1CCCN(S(=O)(=O)N2CCCC2)C1)N1CCN(c2ncccn2)CC1 (stereo not drawn) | 18 | 4 | 15 | 22 | 0
Cc1nnc(NCc2cccnc2)c2c1nnn2Cc1ccccc1Cl | 60* | 18 | -2 | -25 | 7
O=C1c2ccccc2-c2nnc(-c3ccncc3)cc21 | 34* | 13 | 47* | 95* | 7
Cc1ccc(CNC(=O)Cn2c(=O)n(C3CC3)c(=O)c3nscc32)cc1 | -7 | -2 | 1 | -1 | -1
O=C(COc1nsnc1N1CCOCC1)Nc1ccc(F)c(F)c1 | 57* | 13 | 3 | -22 | 1
CCOc1ccccc1NC(=O)c1cnc(N2CCCCC2)nc1C | 3 | 2 | 5 | 7 | 3
CCC(C(=O)Nc1ccc(-c2nc3cccnc3s2)cc1)c1ccccc1 (stereo not drawn) | -138 | -57 | -49 | 36* | 1
Cn1c(=O)[nH]c(=O)c2c1nc(N1CCN(C(=O)c3ccco3)CC1)n2CCSc1ncccn1 | 12 | 0 | 12 | 17 | -1
Cc1cc(CCC2CN(C(=O)c3noc4c3CCCC4)CCO2)ncn1 (stereo not drawn) | 0 | 3 | -52 | -11 | 1
Cc1ccn(-c2ccc(NC(=O)c3ccccc3Sc3ccccc3C#N)cc2)n1 | 35* | 38* | 50* | 12 | 7
COc1ccccc1C(=O)Nc1ccc(-c2nc3ccccc3o2)c(O)c1 | 15 | 15 | 14 | 37* | 32*
